# GLP1R ag: qHTS of GLP-1 Receptor Agonists; Potency, µM (highest dose often 45.6 µM), for inactives: at the highest dose activation, usual class: activators; Glucagon-like peptide 1 receptor (Homo sapiens), P43220; HEK293 GLP-1R CRE-luciferase, luminescence, 4-6 h; cells express a hypersensitive GLP-1R form; AID 624172, 2012; hit rate 0.007% among 380,000; note: potency is the fitted concentration of half-maximal effect; % of control where 0% means no effect
# HEK293 tox: qHTS of GLP-1 Receptor Inverse Agonists: Cytotox Screen | hit rate 0.13% among 410,000 | Potency, µM (highest dose often 38.3 µM), for inactives: at the top dose activity change, negative = inhibition, most hits filed as inhibitors | AID 624418, 2012 | HEK293 cAMP-luciferase reporter cells, luminescence, 24 h;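 note: loss of luciferase light is scored as toxicity; potency is the fitted concentration of half-maximal effect; % is set by controls: 0 for no effect and ±100 for the full control effect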
#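 Seeding density was 200 cells/uL; after overnight-length (12 h) culture, 23 nL compounds went on for 24 h at 37 °C. Readout used a luciferase detection reagent, luminescence taken after 12 min at room temperature.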
# PTHR1 ag: qHTS for PTHR1 Agonists: Primary Screen; Parathyroid hormone/parathyroid hormone-related peptide receptor (Homo sapiens), Q03431; HEK293 GP2 PTHR1 cells, GloSensor cAMP luminescence, 1 h; Potency, µM (top dose mostly 115 µM), for inactives: at the highest dose activation, actives largely listed as activators; hit rate 0.075% among 410,000; note: potency is the fitted concentration of half-maximal effect; nearly all actives have a fitted effect of over 55% in size
# Target sequence (Q03431 whole entry, looked up): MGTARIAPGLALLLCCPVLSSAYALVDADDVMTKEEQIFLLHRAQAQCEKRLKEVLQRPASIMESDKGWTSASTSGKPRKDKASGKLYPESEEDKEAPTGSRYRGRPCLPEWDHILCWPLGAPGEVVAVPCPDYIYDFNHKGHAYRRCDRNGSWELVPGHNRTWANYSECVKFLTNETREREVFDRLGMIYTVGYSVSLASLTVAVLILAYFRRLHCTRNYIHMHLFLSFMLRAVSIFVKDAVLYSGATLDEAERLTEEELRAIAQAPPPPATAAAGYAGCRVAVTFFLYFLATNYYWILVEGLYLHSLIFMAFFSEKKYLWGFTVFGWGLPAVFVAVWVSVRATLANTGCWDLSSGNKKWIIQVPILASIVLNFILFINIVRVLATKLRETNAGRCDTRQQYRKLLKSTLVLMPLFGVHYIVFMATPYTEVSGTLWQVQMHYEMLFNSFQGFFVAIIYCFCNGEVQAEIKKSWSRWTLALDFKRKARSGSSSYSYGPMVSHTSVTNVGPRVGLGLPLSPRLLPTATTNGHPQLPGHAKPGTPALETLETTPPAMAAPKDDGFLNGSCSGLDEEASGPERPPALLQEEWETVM
#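 HEK-293-derived GP2 cells expressing PTHR1 and a GloSensor cAMP reporter, 3,000/well, plated overnight, given luciferin plus IBMX (each 0.5 mM as added) for 1 h at 37 °C, then compound for 1 h at 37 °C. Luminescence was read after 15 min at room temperature.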
# GLP1R inv ag: qHTS of GLP-1 Receptor Inverse Agonists (Inhibition Mode); AID 624417, 2012; Glucagon-like peptide 1 receptor (Homo sapiens), P43220; Potency, µM (titrated, usually from 38.3 µM), for inactives: top-dose activity change, negative = inhibition, usual class: inhibitors; HEK293 GLP-1R CRE-luciferase, luminescence, 24 h; GLP-1R form is constitutively active; hit rate 1.6% among 410,000; note: potency is the fitted concentration of half-maximal effect; % is set by controls: 0 for no effect and ±100 for the full control effect; nearly all actives have a fitted effect of over 55% in size
#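 Inverse agonism was detected as reduced cAMP-driven luciferase luminescence after 24 h compound treatment. The cells were HEK293 clones expressing constitutively active human GLP-1R with the reporter. Reporter-only and GPR119 cell lines served as counterscreen controls.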
# TRHR PAM: qHTS for Small Molecule Agonists and Allosteric Enhancers of Human TRH Receptor: Primary Screen for Enhancers; hit rate 0.66% among 360,000; enhancement, % at 2 µM; TRHR cells, fluo-8 calcium fluorescence, EC20 TRH enhancement; Thyrotropin-releasing hormone receptor (Homo sapiens), P34981; AID 493056, 2011; in the data active = enhancement above about 30%; note: 0% is about no effect
#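 TRHR-expressing cells loaded with fluo-8 calcium dye were read kinetically (ex 480/em 530) during compound addition, then stimulated with an EC20 of TRH (10 nM final). Enhancement of the Gq-mediated intracellular calcium response was scored.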
# TRHR agonist: qHTS for Small Molecule Agonists and Allosteric Enhancers of Human TRH Receptor: Primary Screen for Agonists; Thyrotropin-releasing hormone receptor (Homo sapiens), P34981; TRHR cells, calcium flux fluo-8, FDSS agonist mode; activation, % at 2 µM; hit rate 0.18% among 360,000; AID 493084, 2011; in the data active = activation above about 30%; note: 0% is about no effect
#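 Fluo-8-loaded TRHR cells; 10 s baseline, compound added, kinetic Ca2+ fluorescence read 1/s, agonist mode.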
# * hit, by the source's call; i = inactive; u = inconclusive; x = no result shown; [ ] = dose if it differs, or a comment. Sampled rows, rich in hits. Any-hit rate of the full collection: about 2.4%. Unless noted, calls come from the whole dose curve; as a rule, active = well fitted curve in the direction sought with a large enough effect; inconclusive = small, poorly fitted or top-dose-only effect, or another doubt; inactive = no such curve, though single readings can be large; an effect the other way counts as inactive or inconclusive.
SMILES,GLP1R ag,HEK293 tox,PTHR1 ag,GLP1R inv ag,TRHR PAM,TRHR agonist
O=C(c1ccccc1)C(CN1CCCCC1)c1ccccc1 (stereo not given),-7.4%,u,-7.4%,2.82µM*,x,x
C/C(=N/OC(=O)C1CC1c1ccccc1)c1ccccc1 (stereo not given),-2.8%,-4.1%,-13.2%,10.8%,1.0,-0.1
Cn1c(CN2CCCC2)nc2cc(NS(=O)(=O)c3ccc(Cl)cc3)ccc21,-2.3%,17.0%,-8.9%[57.5 µM],3.98µM*,5.6,1.7
NC(=O)C1=C[C@H](c2ccc(C(F)(F)F)cc2)C[C@H](OCCCCO)O1,4.3%,2.1%,-1.8%,-7.6%,2.5,-0.1
Cc1ccc(NC(=O)c2cc(S(=O)(=O)NC3CCCCC3)ccc2F)cc1Cl,x,-32.0%,-9.7%,7.94µM*,-1.1,0.8
Cc1cc(C)c(S(=O)(=O)N2CCN(C(=O)c3c(C)nn(-c4ccccc4)c3Cl)CC2)c(C)c1,-18.6%,-7.6%,-41.9%,8.91µM*,x,x
COc1ccc(NC(=O)c2ccco2)cc1NC(=O)c1ccc(C)cc1,-0.8%,-28.2%,i,u,-1.7,-0.6
CCCOc1ccc(CCc2n[nH]c(=S)n2Cc2ccccc2)cc1,0.7%,-2.0%,-12.2%[57.5 µM],8.91µM*,-2.8,-0.2
CN(CCc1cnn(C)c1)Cc1cn(C)nc1-c1ccc2c(c1)OCCO2,16.0%,5.2%,i,10.2%,5.1,1.0
Cc1ccc(Cn2c(/C=C/c3ccco3)nc3ccccc32)cc1,6.7%,-10.6%,-27.2%,11.2µM*,-3.8,17.1
c1ccc(CN2CCN(C(c3ccccc3)c3nnnn3Cc3ccccc3)CC2)cc1 (stereo not given),1.4%,9.7%,i,u,9.2,0.3
NC(=O)C(CCc1nc2ccccc2[nH]1)NS(=O)(=O)c1ccccc1 (stereo not given),-1.8%,6.0%,-21.9%,5.6%,x,x
CCC(C)c1ccccc1NC(=O)COC(=O)c1ccc2[nH]c3c(c2c1)CCCC3 (stereo not given),-8.5%,7.6%,-29.9%,5.62µM*,-20.3,0.4
Cc1ccc2c(c1)C(=O)C(=O)N2Cc1ccc(C(F)(F)F)cc1,-7.3%,0.7%,-16.3%,-19.7%,x,x
CCN(CC(=O)NCc1ccc(F)cc1)C(=O)c1ccc(C)o1,5.2%,-0.5%,i,1.9%,32.3*,0.7
CCOc1ccc(NC(=O)Cc2c(O)c3ccccc3[nH]c2=O)cc1,-6.4%,10.6%,i,4.5%,6.9,0.2
CCCCOc1ccc(NC(=O)CSc2cccc3cccnc23)cc1,26.6%,u,-10.9%,2.82µM*,-0.1,-0.1
Cc1ccc(NS(=O)(=O)c2ccc(C)c(NC(=O)c3ccc(S(=O)(=O)N4CCCCCC4)cc3)c2)c(C)c1,-5.9%,2.8%,-5.6%,u,x,x
CCOC(=O)c1ccccc1NC(=O)CN1C(=O)CC(c2ccccc2)Sc2ccccc21 (stereo not given),16.6%,2.7%,-14.8%,10µM*,-6.7,0.3
Cc1nn(C(C)C)c(C)c1CN1CCC(C(=O)Nc2cccc(-c3cccc(F)c3)c2)CC1,4.1%,u,-11.7%,5.01µM*,0.6,1.3
COc1ccc(N2CCN(C(=O)CSc3ncnc4c3cnn4-c3ccccc3C)CC2)cc1,0.3%,-5.1%,-27.6%[57.5 µM],-3.8%,-4.8,-0.1
O=c1cc2c(nn1Cc1ccccc1Cl)-c1ccccc1CC2,u,-4.7%,-5.6%[57.5 µM],10µM*,-1.1,-0.7
c1ccc2[nH]c(-c3cscn3)nc2c1,3.0%,6.3%,-6.2%,0.8%,2.1,0.2
CN(C)CCCN(C(=O)CCc1ccccc1)c1nc2ccc(Cl)cc2s1,-0.3%,u,-10.9%,3.55µM*,4.4,6.6
CC(C)(C)c1ccc(Oc2ccc(NC(=O)c3ccco3)cn2)cc1,26.4%,-27.6%,-16.7%,2.51µM*,0.3,0.2
SMILES,GLP1R ag,HEK293 tox,PTHR1 ag,GLP1R inv ag,TRHR PAM,TRHR agonist
CCOc1ccccc1NC(=O)CCNC(=O)Cn1ccc2ccccc2c1=O,6.2%,-2.2%,i,3.4%,-1.8,-0.1
CN(C)C(=O)CSc1cccc2cccnc12,-31.6%,2.51µM*,i,2.82µM*,2.5,-0.1
Cc1ccc(NC(=S)NCc2ccccn2)cc1,-14.9%,u,15.8µM*,u,23.4,0.5
CN(C)c1ccc(N2C(=NC(=O)CCc3ccccc3)SC3CS(=O)(=O)CC32)cc1 (stereo not given),-5.5%,3.9%,23.9%,14.6%,5.9,0.0
COc1ccc(Cl)cc1NC(=O)c1cc2ccc3ccc(C)[nH]c3c2n1,-3.5%,-16.5%,-27.1%,u,-6.1,-0.1
Cc1cccc(C)c1OCC(=O)Nc1oc(-c2ccccc2)c(-c2ccccc2)c1C#N,-16.8%,u,-34.5%,10µM*,x,x
N/C(=N\OC(=O)c1cccc(Br)c1)c1ccccn1,-0.5%,-12.3%,-29.4%,6.31µM*,-8.5,-1.2
C=CCC(COCc1ccccc1)NS(=O)(=O)c1ccccc1Br (stereo not given),8.5%,12.0%,-39.6%,u,-4.9,-0.3
CN(C)CCNC(=O)c1ccccc1-c1ccccc1,-2.5%,-7.3%,-0.5%[57.5 µM],0.4%,0.9,0.2
CCCNC(=O)c1onc(CSc2ccc(Cl)cc2)c1C(=O)NCCC(C)C,9.0%,0.4%,i,10µM*,x,x
CCCCNC(=O)Nc1ccccc1C(=O)NCCC,-3.9%,-26.1%,-2.4%[57.5 µM],0.0%,-11.1,-1.0
O=C(Nc1ccc(S(=O)(=O)N2CCCCC2)cc1)C1CCN(C(=O)c2ccco2)CC1,5.6%,1.4%,-45.2%,u,2.4,-0.1
COc1cc(/C=C(\NC(=O)c2ccccc2)C(=O)NC(C(=O)O)c2ccccc2)cc(OC)c1OC (stereo not given),-0.1%,-8.3%,-2.1%,5.6%,-3.9,-0.3
N#Cc1nc(Cc2cccc3ccccc23)oc1N1CCCCC1,12.8%,88.0%,i,10µM*,2.6,-0.3
CC(C)(O)C#Cc1ccc(C(=O)N2CCN(c3ccccc3)CC2)cc1,4.3%,0.5%,i,u,34.3*,0.6
Cn1cc(C=C2C(=O)CC(C)(C)CC2=O)c2ccccc21,0.7%,-3.0%,i,7.7%,-3.9,-0.1
COc1ccc2[nH]c3c(c2c1)CCN1C(=O)C(CC(=O)NCC24CC5CC(CC(C5)C2)C4)C[C@H](C(=O)N2CCOCC2)[C@@]31C (stereo not given in full),0.2%,3.1%,-14.2%,u,x,x

# Bioassay records: PubChem BioAssay, National Center for Advancing Translational Sciences (NCATS)
